TRHR enhancer-1 = qHTS for Small Molecule Agonists and Allosteric Enhancers of Human TRH Receptor: Primary Screen for Enhancers; TRHR cells, fluo-8 calcium fluorescence, EC20 TRH enhancement; 360,000 tested, 0.66% active; enhancement, % at 2 µM; AID 493056, 2011; in the data active means enhancement above about 30%; further: 0% is about no effect
Target sequence (P34981 whole entry, looked up): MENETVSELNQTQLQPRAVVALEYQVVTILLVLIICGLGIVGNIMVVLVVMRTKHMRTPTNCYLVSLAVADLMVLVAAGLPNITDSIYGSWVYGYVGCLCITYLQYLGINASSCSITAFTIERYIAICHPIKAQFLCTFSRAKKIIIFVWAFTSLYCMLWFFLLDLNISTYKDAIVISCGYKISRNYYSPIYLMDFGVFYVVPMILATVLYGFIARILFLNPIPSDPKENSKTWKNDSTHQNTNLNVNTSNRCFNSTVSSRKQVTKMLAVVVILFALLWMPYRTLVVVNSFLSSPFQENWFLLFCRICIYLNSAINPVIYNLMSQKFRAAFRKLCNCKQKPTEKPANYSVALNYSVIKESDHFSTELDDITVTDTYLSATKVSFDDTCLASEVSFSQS
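Enhancer read-out: after compound pinning and an initial kinetic agonist-mode read, an EC20 of TRH (10 nM final) was injected and fluo-8 calcium signal (Ex 480/Em 530) followed at 1 s/cycle for 100 cycles in TRHR-expressing cells.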
D1 antag = Antagonist of Human D 1 Dopamine Receptor: qHTS; D(1A) dopamine receptor (Homo sapiens), P21728; HEK293 TREx D1 cells, calcium flux, dopamine EC80; stronger effect = lower value; activity change, negative = inhibition, % at 10 µM; 360,000 tested, 3.2% active; AID 504652, 2011; in the data active means activity change below about -30%; further: on the % scale 0 is the no-effect control and ±100 the full control effect
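HEK293 T-REx cells expressing inducible, force-coupled D1 receptor; no-wash Ca dye, 30–90 min RT. Cmpd → 180 s read at 1 Hz → EC80 DA → 180 s read.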
TRHR agonist-1 = qHTS for Small Molecule Agonists and Allosteric Enhancers of Human TRH Receptor: Primary Screen for Agonists | activation, % at 2 µM | TRHR cells, calcium flux fluo-8, FDSS agonist mode | Thyrotropin-releasing hormone receptor (Homo sapiens), P34981 | 360,000 tested, 0.18% active; in the data active means activation above about 30%; further: 0% is about no effect
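Fluo-8-loaded TRHR cells; 10 s baseline, compound added, kinetic Ca2+ fluorescence read 1/s, agonist mode.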
D1 agonist = Allosteric Agonists of the Human D1 Dopamine Receptor: qHTS. activation, % at 2 µM. HEK293 T-REx D1 cells, calcium flux, agonist mode. D(1A) dopamine receptor (Homo sapiens), P21728. 360,000 tested, 1% active; in the data active means activation above about 30%; further: 0% is about no effect
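Tetracycline-induced HEK293 TREx D1 cells, force-coupled to calcium signalling, were dye-loaded with a no-wash calcium kit. Compound was pin-added after a 10 s baseline. Fluorescence was read kinetically at 1 cycle/s for 180 s, with calcium rises flagged as agonism.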
D1 potentiator = Potentiators of Human D1 Dopamine Receptor: qHTS; D(1A) dopamine receptor (Homo sapiens), P21728; HEK293 TREx D1 cells, calcium flux, dopamine EC20 potentiation; potentiation, % at 10 µM; 360,000 tested, 0.036% active; AID 504651, 2011; in the data active means potentiation above about 30%; further: 0% is about no effect
Epigenetic derep = Quantitative High-Throughput Screen for Regulators of Epigenetic Control. Potency, µM (top dose mostly 53.9 µM), for inactives: at the highest dose GFP activation, usual class: activators. murine LDR cells, GFP reporter derepression, 30 h. AID 1865, 2009. 280,000 tested, 0.2% active; further: potency means the concentration at half of the fitted maximal effect; % of control where 0% means no effect; nearly all actives have a fitted effect of over 60% in size
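Readout is the number of GFP-expressing murine LDR cells, counted by cytometry following washing. Cells were treated with compound for 30 h at 37 C; the stably integrated CMV-GFP locus is normally silent.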
TRHR enhancer-2 = qHTS for Small Molecule Agonists and Allosteric Enhancers of Human TRH Receptor: Confirmation Screen for Enhancers; 970 tested, under 10 active; activity change, negative = inhibition, % at 46.1 µM; shares compounds with TRHR enhancer-1; TRH receptor cell assay, enhancer confirmation qHTS;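 further: compound effect scored on response to added TRH at EC20 of 10 nM; 0% is about no effect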
TRHR agonist-2 = qHTS for Small Molecule Agonists and Allosteric Enhancers of Human TRH Receptor: Confirmation Screen for Agonists. shares compounds with TRHR enhancer-1. 970 tested, 8% active. TRHR-expressing cells, agonist activation read-out. Potency, µM (series often up to 46.1 µM), for the others: at the top dose activation, actives largely listed as activators. AID 493078, 2011; further: potency means the concentration at half of the fitted maximal effect; 0% is about no effect; nearly all actives have a fitted effect of over 75% in size
Starred values were filed as active, the others as inactive; ? = inconclusive; nt = not tested or not shown; [ ] = remark or other dose. Sampled rows, rich in hits. Any-hit rate of the full collection: about 4.6%. Unless noted, the call rests on the fitted dose curve; in most records, active means well fitted curve in the direction sought with a large enough effect; inconclusive means small, poorly fitted or top-dose-only effect, or another doubt; inactive means no such curve, though single readings can be large; an effect the other way counts as inactive or inconclusive.

SMILES	TRHR enhancer-1	D1 antag	TRHR agonist-1	D1 agonist	D1 potentiator	Epigenetic derep	TRHR enhancer-2	TRHR agonist-2
CCC(C)NC(=O)c1cc2c(=O)n(CC)c3ccccc3c2s1 (centres undefined)	58*	4	-1	2	-9	nt	-5	2%
O=C(c1ccc(Cc2nc3ccccc3[nH]2)cc1)N1CCOCC1	nt	nt	nt	nt	nt	-2%	nt	nt
CC1=NN(c2ccccc2)C(=O)/C1=C/c1cccs1	-10	0	28	0	9	-2%	-13	1%
O=C(NCCc1ccc(Cl)cc1)c1ccc(CS(=O)(=O)Cc2ccccc2F)o1	-2	-19	0	5	-2	0%	nt	nt
CCOC(=O)c1c(NC(=O)/C=C/c2ccccc2)sc2c1CCCC2	2	2	-2	-1	1	-2%	nt	nt
COc1ccccc1C(=O)c1c(N)c(-c2nc(-c3ccccc3)cs2)c2ccccn12	-2	11	0	2	1	-4%	nt	nt
COC(=O)[C@@H](NC(=O)Nc1ccc(C(C)=O)cc1)C(C)C	15	-16	2	6	-5	-1%	nt	nt
COc1ccc(NC(=O)c2c(N)c(C(=O)c3ccc(C)cc3)n3ccccc23)cc1OC	-8	-13	-1	1	-2	-4%	nt	nt
Cc1cc(OCCCCNC(C)C)cc(C(C)C)c1	42*	-3	0	7	2	-2%	10	2%
COC(=O)/C(C#N)=C1/C=Cc2ccccc2N1	54*	-1	0	-2	0	-1%	-7	?
COc1ccc(N2CCN(CC(=O)Nc3ncc(C)s3)CC2)cc1	3	6	0	0	2	nt	nt	nt
O=C1CC(Nc2ccc(N3CCOCC3)cc2)C(=O)N1c1cccc(C(F)(F)F)c1 (centres undefined)	46*	-9	-1	10	-8	0%	0	-1%
CCC(C)(C)NC(=O)C(c1cccn1C)N(C(=O)Cn1nnc2ccccc21)c1ccc(F)cc1 (centres undefined)	-17	2	29	6	1	1%	-4	?
NC(=O)c1ccc(NC(=O)CSc2nnc(C3CCCCC3)n2N)cc1	-8	12	0	2	2	nt	nt	nt
Cc1ccc(NC(=O)COC(=O)C2CSC3(C)CCC(=O)N23)cc1S(=O)(=O)N1CCOCC1 (centres undefined)	42*	-38*	2	4	-7	2%	-3	-1%
COc1ccc(C2C(C(=O)Nc3ccccc3)=C(C)Nc3nc(-c4ccc(Cl)cc4)nn32)cc1 (centres undefined)	24	-4	0	5	-1	1%	nt	nt
CCn1c(SCC(=O)c2cc(C)ccc2C)nc2cc(S(=O)(=O)N3CCOCC3)ccc21	-6	16	0	4	2	0%	nt	nt
COCCn1c(SCC(=O)N2CC(=O)Nc3ccccc32)nc2ccccc21	7	-8	45*	0	6	0%	-6	-1%
O=C(Nc1ccc(Cl)cc1)N1CCN(C(=O)C2CCCO2)CC1 (centres undefined)	-4	-20	0	1	-3	nt	nt	nt
COc1ccc(C(=O)C2CCN(C(=O)c3ccco3)CC2)cc1	49*	-40*	0	4	-5	1%	?	7%
Cc1ccc(CCNC(=O)c2c(C)oc3ncn(CC(C)C)c(=O)c23)cc1	13	-21	-1	-1	2	0%	nt	nt
O=C(Cn1c(=O)oc2cc(S(=O)(=O)N3CCCCCC3)ccc21)NCc1ccccc1Cl	0	-18	0	12	-8	-2%	nt	nt
NS(=O)(=O)c1ccc(CCNC(=O)C2CCC(Cn3c(=S)[nH]c4ccccc4c3=O)CC2)cc1 (centres undefined)	41*	-18	-1	2	0	0%	3	-1%
c1ccc(CCNc2ncnc3c2cnn3-c2ccccc2)cc1	-1	21	0	-2	-9	-1%	nt	nt
COc1ccc(C(=O)N2CCN(Cc3ccccc3C(F)(F)F)CC2)cc1	-8	-4	32*	7	0	nt	-3	1%
SMILES	TRHR enhancer-1	D1 antag	TRHR agonist-1	D1 agonist	D1 potentiator	Epigenetic derep	TRHR enhancer-2	TRHR agonist-2
CSCCC(NC(=O)c1ccc(Cl)c([N+](=O)[O-])c1)C(=O)N1CCN(C/C=C/c2ccccc2)CC1 (centres undefined)	66*	4	0	0	-4	nt	-2	1%
CC(SCc1ccccc1)C(=O)Nc1ccccc1F (centres undefined)	56*	-1	0	3	-5	nt	1	0%
COc1ccccc1CNC(=O)C/C(C)=N/NC(=O)Cc1ccccc1	41*	-7	1	2	4	2%	-4	1%
O=C(NNC(=O)c1nn(-c2ccc(F)cc2)ccc1=O)c1ccc(C(F)(F)F)cc1	45*	-1	-1	1	-2	-2%	-7	2%
COc1ccc(N2C(=O)c3cccc4c(N(C)CCO)ccc(c34)C2=O)cc1	-10	-3	35*	49*	-3	nt	-5	21µM*
O=C(NNC(=S)NC1CCCCC1)c1sc2ccccc2c1Cl	1	2	1	3	-10	2%	nt	nt
CSCCCNC(=S)Nc1ccc(N2CCOCC2)cc1	43*	19	0	4	-1	-1%	-3	1%
CC(C)C(=O)Nc1nnc(NC(=S)Nc2ccccc2)s1	50*	-7	0	3	11	1%	-3	1%
CCCC1O[C@@H]2C[C@H]3[C@@H]4CCC5=CC(=O)C=C[C@]5(C)C4[C@@H](O)C[C@]3(C)[C@]2(C(=O)CO)O1 (some centres undefined)	nt	nt	nt	nt	nt	0%	nt	nt
CCC(=O)C1=C(c2cccc(OC)c2)N(C(=O)CC)n2c(nnc2C2CCCCC2)S1	4	nt	0	3	1	0%	nt	nt
